Results: PubChem BioAssay AID588342 (National Center for Advancing Translational Sciences (NCATS), 2011)
The whole screen tested about 360,000 compounds, of which about 25,000 (6.9%) were called active. Roughly 9% stayed inconclusive and do not appear here. The entries come from a sample that favours actives as a whole. Unmarked numbers belong to inactive results. The call rests on the fitted dose curve; in most records, active means well fitted inhibition curve with a large enough effect; inconclusive means small, poorly fitted or top-dose-only effect; inactive means flat fitted curve, though single readings scatter.

target: Luciferin 4-monooxygenase (Photinus pyralis) (UniProt P08659); assay: qHTS profiling assay for firefly luciferase inhibitor/activator using purifed enzyme and Km concentrations of substrates (counterscreen for miR-21 project); conditions: purified FLuc, luminescence inhibition; series mostly up to 57.5 µM; activity change, negative = inhibition: at the top concentration; further: nearly all actives have a fitted effect of over 55% in size;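 on activity change, negative = inhibition: plate controls were vehicle for no effect and reference inhibitor for full effect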
Sequence (P08659 whole entry, looked up): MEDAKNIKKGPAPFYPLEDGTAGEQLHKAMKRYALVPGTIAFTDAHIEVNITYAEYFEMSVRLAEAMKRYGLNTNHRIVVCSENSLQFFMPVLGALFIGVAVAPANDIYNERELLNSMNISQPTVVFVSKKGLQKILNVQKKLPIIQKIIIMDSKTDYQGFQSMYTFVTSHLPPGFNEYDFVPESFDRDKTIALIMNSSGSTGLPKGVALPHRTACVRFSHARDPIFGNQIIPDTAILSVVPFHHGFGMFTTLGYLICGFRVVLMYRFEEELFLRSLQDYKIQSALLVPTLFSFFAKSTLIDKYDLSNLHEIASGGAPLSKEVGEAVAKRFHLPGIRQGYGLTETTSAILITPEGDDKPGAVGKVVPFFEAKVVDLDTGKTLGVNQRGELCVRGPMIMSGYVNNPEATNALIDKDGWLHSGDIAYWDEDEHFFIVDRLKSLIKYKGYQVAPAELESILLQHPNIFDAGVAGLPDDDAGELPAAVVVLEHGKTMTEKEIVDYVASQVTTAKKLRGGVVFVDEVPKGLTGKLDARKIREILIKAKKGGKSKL
From the text: MLPCN Grant: 1 R21 NS059478-01 (miR-21 grant) Assay Provider: NCGC NCGC Assay Overview: Firefly (Photinus pyralis) luciferase is one of the most commonly used transcriptional reporters for a number of reasons. It is considered one of the more dynamically responsive reporters -that is, responsive to changes in reporter transcription - as it requires no post-translational modifications and is enzymatically active directly after protein synthesis (Wood, 1998). Additionally, the half-life of the luciferase protein is short relative to other reporter-gene products (Wood, 1995). Whereas reporters with long half-lives potentially allow for increased signal due to accumulation of reporter-gene product, once accumulated in the cell, dynamic changes in reporter-gene expression may be difficult to detect(Fan and Wood, 2007; Almond et al., 2004). It has been shown that wild-type P. pyralis luciferase has a half-life of approximately […] hours in mammalian cells (Thompson et al., 1991). Firefly luciferase reporter-gene assays are also generally considered one of the most sensitive assay types (Wood, 1995; Wood, 1998). Although light produced in a bioluminescence reaction is of lower intensity than that produced during fluorescence emission, this is offset by little to no background light inherent to luminescent assays. Thus the luciferase reporter can be expressed at much lower levels than fluorescent proteins while still providing robust signal. # However, it was initially observed, in 1991, by Thompson et al., that compounds that resemble the substrates of firefly luciferase (FLuc) can act as competitive inhibitors of the enzyme, and that these compounds, upon interaction with luciferase in the cell, can actually stabilize the protein and increase its half-life. Accumulated intracellular FLuc protein can be measured as an increase in luminescence signal, upon addition of detection reagents (which contain high concentrations of FLuc substrates) commonly used in high-throughput screening. In cell-based reporter gene assays that use FLuc as the reporter gene to quantitate the potential influence of a given compound against the target biology, this apparent increase in luminescence can mistakenly be interpreted as identification of a compound that is active against the target of interest. This is the case for the miR-21 FLuc reporter gene assay used to identify inhibitors of the miR-21 pathway (PubChem AID 2289) - compounds of interest will inhibit miR-21 biogenesis/expression or activity, and are identified by causing an increase in luminescence, due to increased FLuc translation. However, FLuc inhibitory compounds that stabilize the FLuc protein will give an identical read-out, making it difficult to distinguish compounds that are active against the target from those active against FLuc. Previous profiling work to determine the prevalence of compounds that affect FLuc enzymatic activity (PubChem AID 411) identified that ~3% of the MLSMR library (then at ~72K) inhibited FLuc. […] Since the MLSMR had grown to ~350K compounds, and since it was expected that a significant percentage of compounds found active in the miR-21 FLuc assay would be FLuc inhibitors, the library was screened for activity against FLuc using a biochemical assay of purified FLuc and KM concentrations of FLuc substrates (D-luciferin and ATP).
NCGC Assay Protocol Summary: Reagents: 50mM Tris acetate, pH 7.5; 10mM Mg acetate; 10uM D-luciferin (Sigma #L9504); 10uM ATP; 0.01% Tween-20; 0.05% BSA; 10nM P. pyralis luciferase (Sigma #L9506) Control compounds used were two known firefly luciferase inhibitors (compounds (2) and (5) in Auld et al., 2010), and DMSO. […]

Question: How did the “activity change, negative = inhibition” value turn out when `CC(=O)Cc1ccc(OC(C)C)cc1` was run?
Answer: Its value is 4.48%.

Question: With `CN1CCN(C(=O)COc2ccc(C(C)(C)C)cc2Br)CC1` as the compound, how does the “activity change, negative = inhibition” value read?
Answer: Its value is 0.792%.

Question: For `Cc1nc2ccccn2c1P(=S)(N1CCCCC1)N1CCCCC1`, which “activity change, negative = inhibition” value is on record?
Answer: The value was 6.82%.

Question: Which “activity change, negative = inhibition” value does the source give for `Cc1cc(/C=C2/C(=O)NC(=O)N(Cc3ccco3)C2=O)c(C)n1-c1ccc(C(=O)O)cc1` here?
Answer: Its value is -2.68%.

Question: Which “activity change, negative = inhibition” value does the source give for `O=C(CCC(=O)N1C[C@H]2C[C@@H](C1)c1cccc(=O)n1C2)NCc1ccccc1C(F)(F)F` here?
Answer: The value was -1.48%.

Question: For `CCC(=NCc1ccco1)c1c(O)n(Cc2ccccc2)c(=O)[nH]c1=O`, which “activity change, negative = inhibition” value is on record?
Answer: Its value is 9.59%.

Question: How did the “activity change, negative = inhibition” value turn out when `COc1cc(-n2c(=S)[nH]c3ccc(C)cc3c2=O)c(Cl)cc1Cl` was run?
Answer: Its value is -15%.

Question: With `Cc1ccc(-c2nc3ccccc3c(=O)n2-c2ccc(Br)cn2)cc1` as the compound, how does the “activity change, negative = inhibition” value read?
Answer: Its value is 2.91%.

Question: For `Cc1ccc(Cn2nnnc2CN2CCC(n3nnc4ccccc43)CC2)cc1`, which “activity change, negative = inhibition” value is on record?
Answer: The value was 0.191%.

Question: For `C=CCN1C(=O)NC(=O)/C(=C/c2ccc(OCC(=O)Nc3ccc(C)cc3)cc2)C1=O`, which Potency is on record?
Answer: The Potency was 21.3 µM (active).

Question: Which “activity change, negative = inhibition” value does the source give for `O=C1C2(Cl)C3(Cl)C4(Cl)C(Cl)(Cl)C5(Cl)C3(Cl)C1(Cl)C5(Cl)C24Cl` (stereo not given) here?
Answer: Its value is 3.33%.

Question: `O=C1NC(=O)N(c2ccc(F)cc2)C(=O)/C1=C/c1ccc2c(c1)CCCN2Cc1ccccc1` was tested. Which “activity change, negative = inhibition” value did it give?
Answer: The value was -11.8%.

Question: With `N#Cc1ccc(Cn2cc(C(=O)c3ccco3)c3ccccc32)cc1` as the compound, how does the Potency read?
Answer: The Potency was 19 µM (active).

Question: For `COC(=O)C1=C(c2ccc3ccccc3c2)C[C@@H]2CC[C@H]1N2C(=O)NCCO`, which “activity change, negative = inhibition” value is on record?
Answer: The value was -1.46%.

Question: `COC(=O)C1=C(c2ccc(F)cc2OCc2ccccc2)C[C@@H]2CC[C@H]1N2C(=O)NCc1ccc(C(C)(C)C)cc1` was tested. Which “activity change, negative = inhibition” value did it give?
Answer: The value was 1.61%.

Question: For `CCOC(=O)c1c(-c2ccccc2)oc2ccc(OC(=O)N(C)C)cc12`, which activity change, negative = inhibition is on record?
Answer: The activity change, negative = inhibition was 1.44% [at 2.3 µM].

Question: `COc1cccc(-c2nc3ccc(N4CCN(C)CC4)cc3[nH]2)c1` was tested. Which Potency did it give?
Answer: Its Potency is 0.269 µM (active).

Question: How did the Potency turn out when `COc1ccc(NC(=O)Nc2cccc3cccnc23)cc1` was run?
Answer: The Potency was 1.9 µM (active).

Question: For `CCc1cccc2c(C#N)cn(CC(=O)N3CCOCC3)c12`, which “activity change, negative = inhibition” value is on record?
Answer: The value was -0.188%.

Question: Which “activity change, negative = inhibition” value does the source give for `O=[N+]([O-])c1ccc(C2C3C(c4ccccc4)=NC4(CCCCC4)N32)cc1` (stereo not given) here?
Answer: The value was 7.73%.

Question: `CSC1=NP(=S)(SC)N(C)c2nc3n(c21)CCC3` (stereo not given) was tested. Which “activity change, negative = inhibition” value did it give?
Answer: The value was 2.17%.

Question: How did the “activity change, negative = inhibition” value turn out when `COCCNC(=O)CN1C2CCC1CC(O)(c1cccnc1)C2` (stereo not given) was run?
Answer: Its value is 0.105%.

Question: Which “activity change, negative = inhibition” value does the source give for `CCC(=NCCc1ccccc1)c1c(O)n(C2CCCCC2)c(=O)[nH]c1=O` here?
Answer: The value was -0.859%.

Question: For `Cc1ccc(C(C)C)c(OCC(=O)N2CCN(CC(=O)N3CCOCC3)CC2)c1`, which “activity change, negative = inhibition” value is on record?
Answer: Its value is -0.447%.

Question: How did the Potency turn out when `Cc1ccc(NN=C2C(=O)OC(C)(C)OC2=O)c(C)c1` was run?
Answer: The Potency was 9.53 µM (active).

Question: `Cc1ccccc1N1C(=O)NC(=O)/C(=C\c2cc(C)n(C)c2C)C1=O` was tested. Which “activity change, negative = inhibition” value did it give?
Answer: The value was 1.58%.

Question: For `COC(=O)C1=C(c2ccc(Cl)c(C(F)(F)F)c2)C[C@@H]2CC[C@H]1N2C(=O)NC1CC1`, which “activity change, negative = inhibition” value is on record?
Answer: The value was -0.397%.

Question: For `CC(C)c1c(CN(C)C(C)Cc2ccccc2)n(C)n(-c2ccccc2)c1=O` (stereo not given), which “activity change, negative = inhibition” value is on record?
Answer: The value was -1.08%.

Question: With `CCN(CC)C(=O)c1ccc(NC(=O)c2sccc2-c2ccccc2)cc1` as the compound, how does the “activity change, negative = inhibition” value read?
Answer: The value was -3.15%.

Question: `COC(=O)C1=C(c2cccc(OCc3ccccc3)c2)C[C@@H]2CC[C@H]1N2C(=O)NCc1ccc(Br)cc1` was tested. Which “activity change, negative = inhibition” value did it give?
Answer: Its value is -2.45%.

Question: Which “activity change, negative = inhibition” value does the source give for `CCOC(=O)C1=C(C)OC(N)=C(C(=O)OC)C12C(=O)Nc1ccc(Br)cc12` (stereo not given) here?
Answer: The value was 7.3%.

Question: Which “activity change, negative = inhibition” value does the source give for `CCN(CC)P(=O)(Oc1cccc(C)c1)N(CC)CC` here?
Answer: The value was 2.83%.

Question: For `c1ccc2sc(C3CCCNC3)nc2c1` (stereo not given), which “activity change, negative = inhibition” value is on record?
Answer: Its value is -2.06%.

Question: With `COC(=O)C1=C(c2ccc(F)cc2OCc2ccccc2)C[C@@H]2CC[C@H]1N2C(=O)NCc1ccc2[nH]ccc2c1` as the compound, how does the “activity change, negative = inhibition” value read?
Answer: The value was -0.247%.

Question: For `c1csc(-c2nnc(COc3ccc4c(c3)OCO4)o2)c1`, which Potency is on record?
Answer: The Potency was 19 µM (active).

Question: For `COc1cccc(N2C(=O)NC(=O)/C(=C\c3cn(C)c4ccccc34)C2=O)c1`, which “activity change, negative = inhibition” value is on record?
Answer: The value was -6.34%.

Question: Which “activity change, negative = inhibition” value does the source give for `Cc1ccccc1NC(=O)COC(=O)c1cc(C)n(C2CC2)c1C` here?
Answer: The value was -2.71%.

Question: How did the “activity change, negative = inhibition” value turn out when `O=c1c2ccccc2nc(/C=C/c2ccco2)n1-c1ccccc1O` was run?
Answer: The value was -4.89%.

Question: Which “activity change, negative = inhibition” value does the source give for `COc1ccc(Br)cc1CNCCc1cccc(Cl)c1` here?
Answer: Its value is 0.615%.

Question: For `CC(C)CN1CCN(Cc2ccccc2C(F)(F)F)CC1CCO` (stereo not given), which “activity change, negative = inhibition” value is on record?
Answer: Its value is 0.0821%.

Question: How did the “activity change, negative = inhibition” value turn out when `CC(C)c1ccc(OCC(=O)N2CCCN(C)CC2)cc1` was run?
Answer: Its value is -16.6%.

Question: For `Cc1cc(C)cc(NC(=S)NC2CC3CCCC(C2)N3Cc2cccs2)c1` (stereo not given), which “activity change, negative = inhibition” value is on record?
Answer: The value was -1.54%.

Question: `CC(=O)Nc1ccc(C(=O)C(Cc2ccccc2)N(C)C)cc1` (stereo not given) was tested. Which “activity change, negative = inhibition” value did it give?
Answer: Its value is 0.596%.

Question: Which “activity change, negative = inhibition” value does the source give for `COC(=O)C1=C(c2ccc(F)cc2OCc2ccccc2)C[C@@H]2CC[C@H]1N2C(=O)NCc1ccc(Cl)cc1` here?
Answer: The value was -0.957%.

Question: With `Cc1cccc(N2C(=O)NC(=O)/C(=C\c3cnn(-c4ccccc4)c3)C2=O)c1` as the compound, how does the Potency read?
Answer: The Potency was 15.1 µM (active).

Question: For `CC(=O)Oc1ccccc1C(=O)Nc1ncc([N+](=O)[O-])s1`, which Potency is on record?
Answer: The Potency was 6.75 µM (active).

Question: Which Potency does the source give for `O=C1NC(=O)N(Cc2ccco2)C(=O)/C1=C\c1ccc(-c2ccc(F)cc2)o1` here?
Answer: The Potency was 10.7 µM (active).

Question: How did the “activity change, negative = inhibition” value turn out when `CN(C)CC1CCCCC1=O` (stereo not given) was run?
Answer: The value was 3.35%.

Question: `O=C(O)c1ccccc1NC(=O)C1C2CCC(O2)C1C(=O)O` (stereo not given) was tested. Which “activity change, negative = inhibition” value did it give?
Answer: Its value is -1.49%.

Question: How did the “activity change, negative = inhibition” value turn out when `COC(=O)C1=C(c2ccc(-c3ccccc3)c(F)c2)C[C@@H]2CC[C@H]1N2C(=O)NCc1ccc(F)cc1` was run?
Answer: Its value is -0.451%.
